# Only some compounds are listed: those with a hit (about 27% of all), similar ones and a draw of the others.
# Cav3 T inh: inhibitors of human Cav3.2 T-type calcium channel. Cav3.2-expressing cells, Fluo-4 calcium fluorescence FDSS; stronger effect = lower value. actives 4% (n = 100,000). B-score at 10 µM;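 active = single-dose well whose peak fluorescence ratio is a statistical outlier from its plate by either plate-standardised score or position-corrected B-score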
# CYP2C19 activ: cytochrome P450 2C19 (human) activation. 96,000 tested, under 10 active. P33261. recombinant CYP2C19, luciferin-H EGE luminescence; stronger effect = higher value; 0 = fully inhibited enzyme, 1 = untreated enzyme. activation factor at 5 µM. AID 1025;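 active = activation factor of at least 2 at 5 µM in the primary screen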
# CYP2C9 activ: CYP2C9 (human) activation. P11712. recombinant CYP2C9, luciferin-H conversion, luminescence; stronger effect = higher value; factor 1 = untreated enzyme, 0 = blocked. activation factor at 5 µM. actives 1.4% (n = 96,000). AID 1024;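 active = activation factor of 2 or more for CYP2C9 at a 5 µM dose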
# CYP2C9 inh: inhibitors of human CYP2C9 | actives 20% (n = 96,000) | P11712 | CYP2C9 Supersomes, luciferin-H conversion, luminescence | inhibition, % at 5 µM;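 active = blocking of liver enzyme CYP2C9 beyond about 50% at 5 µM, limit read from the data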
# CYP2C19 inhib: inhibitors of human CYP2C19. P33261. CYP2C19 Supersomes, luciferin-H EGE luminescence, 30 min. inhibition, % at 5 µM. actives 21% (n = 96,000). AID 778;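 active = CYP2C19 inhibition above a set limit at 5 µM in the primary screen, cut at about 50% in these data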
# Numbers stand for hits; n = inactive; x = no result given.
SMILES,Cav3 T inh,CYP2C19 activ,CYP2C9 activ,CYP2C9 inh,CYP2C19 inhib
Brc1ccc(-c2nc(-c3cccnc3)no2)o1,n,n,n,n,85
Cn1cc(Cl)c(-c2nc3ccccc3[nH]2)n1,n,n,n,n,62.3
CC(=O)c1c(C)[nH]c(C(=O)NCc2ccccc2Cl)c1C,n,x,x,x,x
O=C(Cn1nc(C(F)F)cc1C1CC1)NCCC1=CCCCC1,n,n,n,n,67.5
CCCSc1nnc(Sc2nnnn2-c2ccccc2)s1,x,n,n,n,n
COc1ccc(C(=O)COC(=O)CSCc2c(C)noc2C)cc1OC,n,n,n,n,64.2
CN1C(=O)C(CC(=O)Nc2ccc(F)cc2)N(CCCc2ccccc2)C1=S (stereo not drawn),-5.2,n,n,89,60
O=S1(=O)CC(N2CCCCC2)C(N2CCCCC2)C1 (stereo not drawn),n,n,n,n,n
O=C(NCCN1CCCC1)C1(S(=O)(=O)c2ccc(Cl)cc2)CC1,n,n,n,n,n
CC(=NCc1ccncc1)C1=C(O)c2ccccc2C1=O,n,n,n,83,65
Cc1nccn1CC(O)COC1CCCCC1 (stereo not drawn),n,n,n,n,n
O=C(CS(=O)(=O)c1cccc(Cl)c1)Nc1ccccc1Cl,n,n,n,n,77.6
Cc1cc(-c2[nH]nc3c2C(c2ccsc2)C(C#N)=C(N)O3)c(C)s1 (stereo not drawn),n,n,n,93,84
O=C1CCC(C(=O)OCC(=O)C23CC4CC(CC(C4)C2)C3)N1 (stereo not drawn),n,n,n,n,n
Cc1ccc(CNC(=O)c2cc(-c3ccccc3)nn2CC2CC(c3cccnc3)=NO2)cc1 (stereo not drawn),n,x,x,x,x
COc1ccc(NC(=O)c2cccc(S(=O)(=O)N3CCOCC3)c2)cn1,n,n,n,n,n
Cn1c(C(C#N)/C(=N\S(=O)(=O)c2cccs2)c2ccccc2)nc2ccccc21 (stereo not drawn),n,n,n,n,n
CCCOC(=O)C(C)n1cnc2sc(C)c(C)c2c1=O (stereo not drawn),n,n,n,56,70
COc1ccccc1N1CCN(C(=O)c2ccccc2Oc2ccccc2)CC1,-4.73,n,n,75.0,74.5
CCOc1ccc(NC(=O)Nc2cccs2)cc1,n,n,n,n,n
Cc1ccccc1C(=O)Nc1ccc2c(c1)OCO2,n,n,n,n,84
N#CC1=C(N)c2ccccc2CC12CCCCC2,n,n,n,78,n
Cc1cc(C)nc(NC(=O)c2cccc(Cl)c2)n1,n,n,n,n,n
O=C(CSc1nc(-c2ccc(F)cc2)cs1)N1CCc2ccccc21,n,n,n,n,n
COc1ccc(C2C(C(=O)c3ccc(C)o3)=C(O)C(=O)N2c2cc(C)on2)cc1OC (stereo not drawn),n,n,n,n,n
SMILES,Cav3 T inh,CYP2C19 activ,CYP2C9 activ,CYP2C9 inh,CYP2C19 inhib
COc1ccc(CN=Cc2c(C(F)(F)F)[nH][nH]c2=O)cc1,n,n,n,n,n
O=C(Nc1ccccc1)/C(=C\c1ccncc1)NC(=O)c1ccccc1,n,n,n,96,100
CC1(CCc2ccc(O)cc2)NC(=O)NC1=O (stereo not drawn),n,n,n,n,n
Cc1cc(N2C(=O)C3CC=CC(C)C3C2=O)no1 (stereo not drawn),n,x,x,x,x
O=C(Nc1cn(-c2ccccc2)nc1-c1cccs1)c1ccco1,n,n,n,n,n
O=C(CC1(C(=O)O)CCCC1)N1CCOCC1,n,n,n,n,n
CSCCC(NC(=O)c1cncc(Br)c1)C(=O)O (stereo not drawn),n,n,n,n,n
Cc1nc2ccc(S(=O)(=O)N(C)CC(=O)NCc3ccc4c(c3)OCO4)cc2s1,n,n,n,53,57
O=C(CSc1nccc2ccccc12)N1CCN(c2ccccn2)CC1,x,n,n,n,66
CSc1nc(SCC(=O)NCc2ccco2)c2c3c(sc2n1)COC(C)(C)C3,n,n,n,n,n
COc1cccc(C(=O)Nc2ccc(-c3nnc(-c4ccco4)o3)cc2)c1,n,n,n,n,65
Cn1nnnc1SCC(=O)c1cccs1,n,n,n,n,n

# From PubChem BioAssay
